Assay [1] can be described thus: NCI Yeast Anticancer Drug Screen. Data for the rad50 strain (AID 155).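 Further: 0% = growth of vehicle-only cultures of the same strain.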 The conditions noted are these: S. cerevisiae rad50 strain growth inhibition, stronger effect = higher value. Summed up:
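Genetically altered yeast (DNA repair pathway); compound treatment; growth inhibition vs vehicle ctrl.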

The nature of assay [2]: NCI Yeast Anticancer Drug Screen. Data for the mec2-1 strain (AID 157). Particulars: S. cerevisiae mec2-1 strain, stronger effect = higher value. Put shortly:
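Readout is yeast growth inhibition, normalised to vehicle-treated controls, in the mec2-1 strain exposed to compound.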

The nature of assay [3]: NCI Yeast Anticancer Drug Screen. Data for the sgs1 mgt1 strain (AID 161).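 Further: 0% = growth of cultures given vehicle only.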 Particulars: S. cerevisiae sgs1 mgt1 strain, stronger effect = higher value. Put shortly: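 Growth of a repair-deficient yeast mutant was monitored after compound treatment and expressed as inhibition relative to vehicle-treated cultures.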
A short description of assay [4]: NCI Yeast Anticancer Drug Screen. Data for the cln2 rad14 strain (AID 165).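 Further: 0% = growth equal to vehicle treated cultures.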 The conditions noted are these: S. cerevisiae cln2 rad14 strain, stronger effect = higher value. Summed up:
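Relative to vehicle controls, growth inhibition of compound-treated cln2 rad14 yeast was recorded.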

Assay [5] in a line: NCI Yeast Anticancer Drug Screen. Data for the bub3 strain (AID 167). Particulars: S. cerevisiae bub3 mutant strain, stronger effect = higher value. Summed up:
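Yeast carrying a defined mutation is treated with each compound, and growth is compared with that of vehicle-exposed cells to give inhibition.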

Assay [6] in a line: NCI Yeast Anticancer Drug Screen. Data for the mlh1 rad18 strain (AID 175). Particulars: S. cerevisiae mlh1 rad18 strain growth inhibition, stronger effect = higher value. Put shortly:
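Test agents were incubated with a yeast strain of defined genotype (DNA damage repair defect). Inhibition of growth was derived by comparison with vehicle-exposed cultures.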

[7] abbreviates: at 5.0 µM (retest, dose inferred, filed as 0.5).
Setting [8] is: at 50.0 µM (retest, dose inferred, filed as 5.0).

The panel holds about 79,000 compounds, 15% with a hit somewhere; the sample as a whole holds those more often. A number with no mark means an inactive call. The source made the active and inactive calls. No stated cut-off is given here; in the data, active means growth inhibition above about 70%; inactive means the rest.

Regarding `O=C(/C=C\c1ccccc1)/C=C/c1ccccc1`, the growth inhibition is 4% in assay [1] (setting [7]); 39% in assay [1] (setting [8]); 40.5% in assay [1] (at 50.0 µM); -2% in assay [2] (setting [7]); 8% in assay [2] (setting [8]); 12.6% in assay [2] (at 50.0 µM). The growth inhibition in assay [3] (setting [7]) is 0%; in assay [3] (setting [8]) it was 24%; in assay [3] (at 50.0 µM), 28.2%; in assay [4] (setting [7]), -1%; in assay [4] (setting [8]) it was 4%; in assay [4] (at 50.0 µM), -14.3%. Also, the growth inhibition in assay [5] (setting [7]) was 7%; in assay [5] (setting [8]), 53%; in assay [5] (at 50.0 µM), 27.9%; in assay [6] (setting [7]), -1%; in assay [6] (setting [8]) it was 17%; in assay [6] (at 50.0 µM), 70.8% (active).
As to `CCN1CCC(O)(/C=C/c2ccccc2C)C(C(=O)/C=C/c2ccccc2C)C1` (configuration not stated), the growth inhibition was 8% in assay [1] (setting [7]); 84% (active) in assay [1] (setting [8]); 94.4% (active) in assay [1] (at 50.0 µM); -2% in assay [2] (setting [7]); 74% (active) in assay [2] (setting [8]); 98.2% (active) in assay [2] (at 50.0 µM). For the same compound, the growth inhibition in assay [3] (setting [7]) is 3%; in assay [3] (setting [8]), 83% (active); in assay [3] (at 50.0 µM), 99.4% (active); in assay [4] (setting [7]) it was -2%; in assay [4] (setting [8]) it was 54%; in assay [4] (at 50.0 µM) it was 92.2% (active). Besides, the growth inhibition in assay [5] (setting [7]) was 8%; in assay [5] (setting [8]), 83% (active); in assay [5] (at 50.0 µM) it was 98.5% (active); in assay [6] (setting [7]), 4%; in assay [6] (setting [8]), 93% (active); in assay [6] (at 50.0 µM), 99.5% (active).
With `CN(C)c1ccc(C(=O)C2CCCC(C)(C)C2)cc1` (configuration not stated), the growth inhibition in assay [1] (setting [7]) was 22%; in assay [1] (setting [8]), 65%; in assay [1] (at 50.0 µM), 90.7% (active); in assay [2] (setting [7]), 24%; in assay [2] (setting [8]) it was 78% (active); in assay [2] (at 50.0 µM), 93.5% (active). In addition, the growth inhibition in assay [3] (setting [7]) was 13%; in assay [3] (setting [8]), 77% (active); in assay [3] (at 50.0 µM), 91.5% (active); in assay [4] (setting [7]) it was 7%; in assay [4] (setting [8]) it was 27%; in assay [4] (at 50.0 µM), 88.3% (active). Further, the growth inhibition was 57% in assay [5] (setting [7]); 47% in assay [5] (setting [8]); 86.9% (active) in assay [5] (at 50.0 µM); 24% in assay [6] (setting [7]); 68% in assay [6] (setting [8]); 94.8% (active) in assay [6] (at 50.0 µM).
Take `O=C1C(=O)c2ccccc2C=C1C1CCCCC1`: the growth inhibition is 13% in assay [1] (setting [7]); 64% in assay [1] (setting [8]); 85% (active) in assay [1] (at 50.0 µM); 19% in assay [2] (setting [7]); 72% (active) in assay [2] (setting [8]); 78.2% (active) in assay [2] (at 50.0 µM). Further, the growth inhibition is 14% in assay [3] (setting [7]); 63% in assay [3] (setting [8]); 91% (active) in assay [3] (at 50.0 µM); 1% in assay [4] (setting [7]); 43% in assay [4] (setting [8]); 71.5% (active) in assay [4] (at 50.0 µM). The growth inhibition in assay [5] (setting [7]) is 6%; in assay [5] (setting [8]) it was 63%; in assay [5] (at 50.0 µM), 64%; in assay [6] (setting [7]), 18%; in assay [6] (setting [8]), 80% (active); in assay [6] (at 50.0 µM), 91% (active).
As to `Clc1ccc2nc(CCSCCc3nc4ccc(Cl)cc4[nH]3)[nH]c2c1`, the growth inhibition was 5% in assay [1] (setting [7]); 97% (active) in assay [1] (setting [8]); 87.8% (active) in assay [1] (at 50.0 µM); 7% in assay [2] (setting [7]); 98% (active) in assay [2] (setting [8]); 98.7% (active) in assay [2] (at 50.0 µM). Moreover, the growth inhibition is 7% in assay [3] (setting [7]); 97% (active) in assay [3] (setting [8]); 82% (active) in assay [3] (at 50.0 µM); -15% in assay [4] (setting [7]); 99% (active) in assay [4] (setting [8]); 59.9% in assay [4] (at 50.0 µM). The growth inhibition in assay [5] (setting [7]) was -10%; in assay [5] (setting [8]) it was 98% (active); in assay [5] (at 50.0 µM) it was 94.8% (active); in assay [6] (setting [7]) it was 0%; in assay [6] (setting [8]), 98% (active); in assay [6] (at 50.0 µM) it was 97.9% (active).
As to `NC(Cc1ccnnc1)C(=O)O` (configuration not stated), the growth inhibition in assay [1] (setting [7]) is -10%; in assay [1] (setting [8]), -5%; in assay [1] (at 50.0 µM), -8.6%; in assay [2] (setting [7]) it was 10%; in assay [2] (setting [8]) it was -7%; in assay [2] (at 50.0 µM), -36.4%. Further, the growth inhibition was -7% in assay [3] (setting [7]); -10% in assay [3] (setting [8]); -36.2% in assay [3] (at 50.0 µM); -7% in assay [4] (setting [7]); -11% in assay [4] (setting [8]); 29.1% in assay [4] (at 50.0 µM). Moreover, the growth inhibition is -13% in assay [5] (setting [7]); -9% in assay [5] (setting [8]); -22.9% in assay [5] (at 50.0 µM); -16% in assay [6] (setting [7]); -17% in assay [6] (setting [8]); -14.9% in assay [6] (at 50.0 µM).
Turning to `COC(=O)CC1C(=O)OCc2c1cc1n(c2=O)Cc2c-1nc1ccccc1c2OC` (configuration not stated), the growth inhibition is 15% in assay [1] (setting [7]); 77% (active) in assay [1] (setting [8]); 94.4% (active) in assay [1] (at 50.0 µM); 4% in assay [2] (setting [7]); 15% in assay [2] (setting [8]); 9.05% in assay [2] (at 50.0 µM). In addition, the growth inhibition was -4% in assay [3] (setting [7]); -1% in assay [3] (setting [8]); 10% in assay [3] (at 50.0 µM); -12% in assay [4] (setting [7]); -7% in assay [4] (setting [8]); 20.4% in assay [4] (at 50.0 µM). The growth inhibition in assay [5] (setting [7]) is -2%; in assay [5] (setting [8]), 11%; in assay [5] (at 50.0 µM), 12.7%; in assay [6] (setting [7]), 7%; in assay [6] (setting [8]) it was 1%; in assay [6] (at 50.0 µM), 51.2%.
For `C/C=C/C=N/N(c1nnc(-c2ccccc2)c(-c2ccccc2)n1)S(=O)(=O)c1ccc(C)cc1`, the growth inhibition in assay [1] (setting [7]) was 58%; in assay [1] (setting [8]), 58%; in assay [1] (at 50.0 µM), 92.2% (active); in assay [2] (setting [7]), 29%; in assay [2] (setting [8]) it was 29%; in assay [2] (at 50.0 µM), 91.3% (active). Besides, the growth inhibition is 36% in assay [3] (setting [7]); 36% in assay [3] (setting [8]); 90.1% (active) in assay [3] (at 50.0 µM); 38% in assay [4] (setting [7]); 38% in assay [4] (setting [8]); 90% (active) in assay [4] (at 50.0 µM). Besides, the growth inhibition in assay [5] (setting [7]) was 52%; in assay [5] (setting [8]) it was 52%; in assay [5] (at 50.0 µM), 92.3% (active); in assay [6] (setting [7]) it was 34%; in assay [6] (setting [8]) it was 34%; in assay [6] (at 50.0 µM), 91.5% (active).
In the case of `COc1cccc2c1C(=O)c1c(O)c3c(c(O)c1C2=O)C[C@@](O)(/C(C)=N/NC(=O)c1ccc(Cl)c(Cl)c1)C[C@@H]3OC1CC(N)C(O)C(C)O1` (some centres not stated), the growth inhibition in assay [1] (setting [7]) is 89% (active); in assay [1] (setting [8]), 99% (active); in assay [1] (at 50.0 µM) it was 42%; in assay [2] (setting [7]) it was 25%; in assay [2] (setting [8]), 99% (active); in assay [2] (at 50.0 µM), 50.4%. Besides, the growth inhibition is 25% in assay [3] (setting [7]); 99% (active) in assay [3] (setting [8]); 44.6% in assay [3] (at 50.0 µM); 5% in assay [4] (setting [7]); 98% (active) in assay [4] (setting [8]); 72.7% (active) in assay [4] (at 50.0 µM). In addition, the growth inhibition in assay [5] (setting [7]) was 43%; in assay [5] (setting [8]), 99% (active); in assay [5] (at 50.0 µM) it was 98.5% (active); in assay [6] (setting [7]) it was 33%; in assay [6] (setting [8]), 99% (active); in assay [6] (at 50.0 µM) it was 52.6%.
